Experimental data from PubChem BioAssay AID1159580 (chemical genetic matrix, 2015).
In all, about 5,500 compounds went through this assay and about 2,000 (36%) were called active. Roughly 18% stayed inconclusive and do not appear here. No stated cut-off is given here; in the data, active means normalized growth mostly below about 0.91 (no sharp cut-off); inconclusive means no clear call, values can overlap the other calls; inactive means mostly above about 0.92. This is one part of the list.

Assay: chemical genetic growth profiling, strain panel (AID 1159580);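 further: tested at 20 µM; growth read once vehicle control cultures reached saturation at 30 °C; 1 = growth at the plate median or of vehicle wells; lower values mean less growth of the strain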
Conditions: growth OD

Measured: normalized growth

C[C@]12CC(=O)C3C(CC[C@@H]4C[C@H](O)CC[C@]34C)C1CC[C@]2(O)C(=O)CO (stereo not given in full)
inactive: S. cerevisiae deletion strains, locus YAL013W, strain DEP1, hits give low values 0.997 | S. cerevisiae deletion strains, locus YBR021W, strain FUR4, hits give low values 0.976 | S. cerevisiae deletion strains, locus YBR229C, strain ROT2, hits give low values 0.99 | S. cerevisiae deletion strains, locus YCL029C, strain bik1, hits give low values 1.01 | S. cerevisiae deletion strains, locus YDL035C, strain GPR1, hits give low values 0.996 | S. cerevisiae deletion strains, locus YDL074C, strain BRE1, hits give low values 0.978 | S. cerevisiae deletion strains, locus YDL101C, strain DUN1, hits give low values 0.996 | S. cerevisiae deletion strains, locus YDL185W, strain tfp1, hits give low values 0.977 | S. cerevisiae deletion strains, locus YDL192W, strain arf1, hits give low values 1 | S. cerevisiae deletion strains, locus YDR101C, strain arx1, hits give low values 0.978 | S. cerevisiae deletion strains, locus YDR150W, strain NUM1, hits give low values 0.994 | S. cerevisiae deletion strains, locus YDR162C, strain NBP2, hits give low values 1.02 | S. cerevisiae deletion strains, locus YDR318W, strain mcm21, hits give low values 1.01 | S. cerevisiae deletion strains, locus YDR388W, hits give low values 0.995 | S. cerevisiae deletion strains, locus YDR502C, strain sam2, hits give low values 1.01 | S. cerevisiae deletion strains, locus YEL061C, strain CIN8, hits give low values 0.995 | S. cerevisiae deletion strains, locus YER110C, hits give low values 0.986 | S. cerevisiae deletion strains, locus YER155C, strain BEM2, hits give low values 0.986 | S. cerevisiae deletion strains, locus YER167W, strain BCK2, hits give low values 0.992 | S. cerevisiae deletion strains, locus YGL078C, strain dbp3, hits give low values 0.983 | S. cerevisiae deletion strains, locus YGL086W, strain mad1, hits give low values 0.97 | S. cerevisiae deletion strains, locus YGL248W, strain PDE1, hits give low values 1.01 | S. cerevisiae deletion strains, locus YGR135W, strain pre9, hits give low values 1.03 | S. cerevisiae deletion strains, locus YGR252W, strain gcn5, hits give low values 1.06 | S. cerevisiae deletion strains, locus YHR030C, strain SLT2, hits give low values 0.991 | S. cerevisiae deletion strains, locus YHR079C, strain IRE1 (second series), hits give low values 0.992 | S. cerevisiae deletion strains, locus YHR094C, strain hxt1, hits give low values 0.986 | S. cerevisiae deletion strains, locus YHR129C, strain ARP1, hits give low values 0.992 | S. cerevisiae deletion strains, locus YHR200W, strain rpn10, hits give low values 1.02 | S. cerevisiae deletion strains, locus YIL066C, strain RNR3, hits give low values 0.998 | S. cerevisiae deletion strains, locus YIL073C, strain SPO22, hits give low values 1.03 | S. cerevisiae deletion strains, locus YIL125W, strain kgd1, hits give low values 0.997 | S. cerevisiae deletion strains, locus YIR030C, strain dcg1, hits give low values 0.991 | S. cerevisiae deletion strains, locus YJL095W, strain BCK1, hits give low values 1.04 | S. cerevisiae deletion strains, locus YJL134W, strain LCB3, hits give low values 0.992 | S. cerevisiae deletion strains, locus YJL168C, strain set2, hits give low values 0.994 | S. cerevisiae deletion strains, locus YJL187C, strain SWE1 (second series), hits give low values 1 | S. cerevisiae deletion strains, locus YJR043C, strain POL32, hits give low values 1 | S. cerevisiae deletion strains, locus YJR075W, strain HOC1, hits give low values 0.997 | S. cerevisiae deletion strains, locus YKL009W, strain mrt4, hits give low values 1.1 | S. cerevisiae deletion strains, locus YKL068W, hits give low values 0.994 | S. cerevisiae deletion strains, locus YKL085W, strain MDH1 (second series), hits give low values 1 | S. cerevisiae deletion strains, locus YKL085W, strain MDH1, hits give low values 1 | S. cerevisiae deletion strains, locus YKR001C, strain vps1, hits give low values 0.987 | S. cerevisiae deletion strains, locus YLR039C, strain RIC1, hits give low values 0.977 | S. cerevisiae deletion strains, locus YLR058C, strain SHM2, hits give low values 1.01 | S. cerevisiae deletion strains, locus YLR102C, strain apc9, hits give low values 0.997 | S. cerevisiae deletion strains, locus YLR262C, strain YPT6, hits give low values 1 | S. cerevisiae deletion strains, locus YLR268W, strain sec22, hits give low values 0.96 | S. cerevisiae deletion strains, locus YLR330W, strain CHS5, hits give low values 0.994 | S. cerevisiae deletion strains, locus YLR342W, strain FKS1 (second series), hits give low values 0.982 | S. cerevisiae deletion strains, locus YLR371W, strain rom2, hits give low values 0.993 | S. cerevisiae deletion strains, locus YLR418C, strain cdc73, hits give low values 1.01 | S. cerevisiae deletion strains, locus YML016C, strain PPZ1, hits give low values 0.991 | S. cerevisiae deletion strains, locus YML032C, strain rad52, hits give low values 1.04 | S. cerevisiae deletion strains, locus YML124C, strain tub3, hits give low values 0.998 | S. cerevisiae deletion strains, locus YMR078C, strain ctf18, hits give low values 0.989 | S. cerevisiae deletion strains, locus YMR223W, strain ubp8, hits give low values 1.02 | S. cerevisiae deletion strains, locus YMR263W, strain SAP30, hits give low values 1 | S. cerevisiae deletion strains, locus YMR307W, strain GAS1, hits give low values 1.07 | S. cerevisiae deletion strains, locus YNL067W, strain RPL9B, hits give low values 1.01 | S. cerevisiae deletion strains, locus YNL128W, strain TEP1, hits give low values 0.981 | S. cerevisiae deletion strains, locus YNL153C, strain GIM3, hits give low values 1.01 | S. cerevisiae deletion strains, locus YNL233W, strain BNI4, hits give low values 1.01 | S. cerevisiae deletion strains, locus YNL250W, strain rad50, hits give low values 0.991 | S. cerevisiae deletion strains, locus YNL271C, strain bni1, hits give low values 0.989 | S. cerevisiae deletion strains, locus YNL298W, strain CLA4, hits give low values 0.989 | S. cerevisiae deletion strains, locus YNL307C, strain MCK1, hits give low values 0.983 | S. cerevisiae deletion strains, locus YNL322C, strain KRE1, hits give low values 0.998 | S. cerevisiae deletion strains, locus YNR052C, strain pop2, hits give low values 0.991 | S. cerevisiae deletion strains, locus YOL012C, strain htz1 0.641 | S. cerevisiae deletion strains, locus YOL147C, strain pex11, hits give low values 0.986 | S. cerevisiae deletion strains, locus YOR061W, strain CKA2, hits give low values 0.995 | S. cerevisiae deletion strains, locus YOR069W, strain VPS5, hits give low values 0.988 | S. cerevisiae deletion strains, locus YOR136W, strain idh2, hits give low values 0.973 | S. cerevisiae deletion strains, locus YOR144C, strain elg1, hits give low values 0.993 | S. cerevisiae deletion strains, locus YOR184W, strain ser1, hits give low values 1.01 | S. cerevisiae deletion strains, locus YOR316C, strain cot1, hits give low values 0.993 | S. cerevisiae deletion strains, locus YPL055C, strain LGE1, hits give low values 1 | S. cerevisiae deletion strains, locus YPR119W, strain clb2, hits give low values 0.997 | S. cerevisiae deletion strains, locus YPR141C, strain kar3, hits give low values 0.992 | S. cerevisiae deletion strains, locus YPR163C, strain tif3, hits give low values 0.996 | S. cerevisiae deletion strains, locus YPR167C, strain met16, hits give low values 0.981 | S. cerevisiae deletion strains, strain wtn01, hits give low values 0.943 | S. cerevisiae strains, strain wild type, hits give low values 1
